Nrf2 inh: Nrf2 pathway inhibition; 360,000 tested, 2.1% active; A549 ARE-Fluc reporter, luciferase luminescence, 18-24 h; Potency, µM (titrated, usually from 46 µM), without a hit: at the top dose activity change, negative = inhibition, most hits filed as inhibitors; further: potency means the concentration at half of the fitted maximal effect; on the % scale 0 is the no-effect control and ±100 the full control effect; nearly all actives have a fitted effect of over 60% in size
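Nrf2 activity is the BugLite luminescence, read 15 min after reagent at room temperature, following CellTiter-Fluor cytotoxicity readout (30 min, 37C). Compound titrations were applied for 18-24 h to 5000 A549 ARE_Fluc cells/well in 5% FBS OPTI-MEM.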
Nrf2 activator: activators of Nrf2 (ARE) signaling. 410,000 tested, 0.31% active. Potency, µM (doses to about 46.1 µM), without a hit: at the top dose activation, most hits filed as activators. AREc32 ARE-luciferase reporter (MCF7-derived line), luminescence, 24 h; further: potency means the concentration at half of the fitted maximal effect; % of control where 0% means no effect; nearly all actives have a fitted effect of over 65% in size
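Cells of the AREc32 ARE-luciferase line are plated in OPTI-MEM containing 5% FBS and left overnight at 37 deg C. Compounds are pinned in, incubation continues 24 hr, and firefly luciferase signal is then measured.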
p53 reactivator: mutant p53 re-activation in reporter cells; H1299 p53-A138V BP100-luciferase reporter, luminescence, 24 h; Potency, µM (highest dose often 92.2 µM), for the others: at the highest dose activity change, positive = activation, usual class: activators; 320,000 tested, 0.063% active; further: potency means the concentration at half of the fitted maximal effect; % of control where 0% means no effect; nearly all actives have a fitted effect of over 45% in size
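p53-null H1299 cells stably carrying temperature-sensitive p53-A138V and a BP100-luciferase reporter were pinned with compounds (4-point, 1:5 series) and held 24 hrs at 37 deg C. Luminescence was read 10 min after detection reagent.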
A549 tox-1: kills or reduces viability of A549 cells in Nrf2 counter-screen; Potency, µM (top dose mostly 46 µM), without a hit: top-dose activity change, negative = cytotoxicity, actives largely listed as inhibitors; 390,000 tested, 0.16% active; A549 ARE-Fluc cells, CellTiter-Fluor viability, 18-24 h; AID 504648; further: potency means the concentration at half of the fitted maximal effect; on the % scale 0 is the no-effect control and ±100 the full control effect
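Cytotoxicity counterscreen: CellTiter-Fluor fluorescence was measured in A549 ARE_Fluc cells after 18-24 h of compound exposure in a concentration series. The subsequent BugLite luminescent read reports ARE-luciferase activity.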
IL-2 act: IL-2 activation | IL-2 activation reporter assay, cell-based qHTS; stimulated with anti-CD3/CD4/CD28 beads; in transgenic mouse T cells | activation, % (series mostly up to about 46 µM) | 360,000 tested, 0.065% active; in the data active means activation above about 50%; inconclusive means mostly about 30% to 49%; further: 0% is about no effect
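Using fluorescent plate cytometry, EGFP and DsRed are detected in transgenic mouse T cells stimulated 18 h at 37 degrees C with antibody-coated beads after 60 min compound pretreatment.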
BRCA1 expr act: increases BRCA1 expression. MCF7-BRCA1-FFLuc reporter, luminescence, 48 h; response scale: scaled: vehicle 0%, 10 µM genistein 100%. Potency, µM (highest dose often 46.1 µM), inactives show at the top dose activation, actives largely listed as activators. 380,000 tested, 1.1% active; further: potency means the concentration at half of the fitted maximal effect; nearly all actives have a fitted effect of over 80% in size
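Luminescence from a BRCA1-driven firefly luciferase in MCF7 cells was the read-out, taken 15 min after substrate addition following 48 h compound exposure at 37 °C. Data were normalized to a 10 microM genistein control and DMSO vehicle.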
FLuc enzyme inh: blocks purified firefly luciferase in Nrf2 counterscreen; 1,400 tested, 4% active; purified firefly luciferase, luminescence inhibition; shares compounds with Nrf2 inh; Potency, µM (series often up to 57.5 µM), inactives show at the top dose activity change, negative = inhibition, most hits filed as inhibitors; further: potency means the concentration at half of the fitted maximal effect; on the % scale 0 is the no-effect control and ±100 the full control effect; nearly all actives have a fitted effect of over 65% in size
Target sequence (P08659 whole entry, looked up): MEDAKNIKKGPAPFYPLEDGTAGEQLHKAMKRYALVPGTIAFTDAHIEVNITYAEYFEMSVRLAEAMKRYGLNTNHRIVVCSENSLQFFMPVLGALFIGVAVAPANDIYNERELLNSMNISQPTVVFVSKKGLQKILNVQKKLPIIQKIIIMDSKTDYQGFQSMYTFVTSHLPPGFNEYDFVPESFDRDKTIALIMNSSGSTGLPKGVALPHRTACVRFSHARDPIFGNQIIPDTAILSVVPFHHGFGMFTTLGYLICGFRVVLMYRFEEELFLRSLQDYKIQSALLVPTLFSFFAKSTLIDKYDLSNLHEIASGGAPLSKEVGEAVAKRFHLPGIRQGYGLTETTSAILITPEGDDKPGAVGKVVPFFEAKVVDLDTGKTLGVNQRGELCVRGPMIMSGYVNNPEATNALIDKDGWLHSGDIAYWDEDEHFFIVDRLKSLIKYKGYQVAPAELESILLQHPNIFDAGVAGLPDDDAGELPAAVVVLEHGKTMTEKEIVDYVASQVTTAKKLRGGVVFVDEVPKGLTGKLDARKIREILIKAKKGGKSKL
A549 tox-2: A549 cytotoxicity, Nrf2 inhibitor counterscreen. AID 720523. Potency, µM (top dose mostly 46.1 µM), for inactives: top-dose activity change, negative = cytotoxicity, most hits filed as inhibitors. 1,400 tested, 2% active. shares compounds with Nrf2 inh. A549 ARE-Fluc cells, cytotoxicity counterscreen;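 further: potency means the concentration at half of the fitted maximal effect; cells exposed to compounds for 18 to 24 hours; on the % scale 0 is the no-effect control and ±100 the full control effect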
Nrf2 ARE inh: confirmation of Nrf2 inhibitors in A549 ARE reporter cells. Potency, µM (doses to about 46.1 µM), for inactives: at the highest dose activity change, negative = inhibition, hits mostly inhibitors. shares compounds with Nrf2 inh. 1,400 tested, 74% active. A549 ARE-firefly luciferase reporter, luminescence; further: potency means the concentration at half of the fitted maximal effect; on the % scale 0 is the no-effect control and ±100 the full control effect; nearly all actives have a fitted effect of over 65% in size
* marks the source's active call; other numbers are inactive results; ? = inconclusive; . = not tested or not shown; [ ] = another dose, or the depositor's remark. Rows were chosen to be rich in hits. Some 3.2% of all compounds tested hit in one or more screens of this group. Unless noted, the call rests on the fitted dose curve; in most records, active means well fitted curve in the direction sought with a large enough effect; inconclusive means small, poorly fitted or top-dose-only effect, or another doubt; inactive means no such curve, though single readings can be large; an effect the other way counts as inactive or inconclusive.

SMILES	Nrf2 inh	Nrf2 activator	p53 reactivator	A549 tox-1	IL-2 act	BRCA1 expr act	FLuc enzyme inh	A549 tox-2	Nrf2 ARE inh
COc1ccc2nc(-c3ccccn3)[nH]c2c1	?	4%	.	-2%	1	?	.	.	.
CCn1c(SCc2ccc(OC)c(F)c2)nc2ccccc2c1=O	-8%	5%	-4%	4%	1	-30%	.	.	.
O=S(=O)(Nc1ccc(Cc2ccncc2)cc1)c1ccc(Cl)cc1	9.2µM*	1%	3%	-16%	-1	-40%	0%	-1%	16µM*
CCOC(=O)[C@]12CCCC=C1N(Cc1ccccc1)C(=O)[C@H](CC(=O)N1CCC(c3ccccc3)CC1)C2	.	.	.	.	-1	.	.	.	.
Clc1ccccc1C1=CC(c2ccco2)n2nnnc2N1 (centres undefined)	0%	?	0%	0%	0	-25%	.	.	.
CCOC(=O)Cc1csc(NC(=S)NC(=O)c2ccccc2)n1	0%	-2%	-10%	5%	-2	-64%	.	.	.
CN(c1ccccc1)S(=O)(=O)CS(=O)(=O)N(C)c1ccccc1	-14%	0%	.	-1%	-5	-25%	.	.	.
Cc1cc(C)c(CN2CCN(C(=O)Cn3cnc4c(NCc5ccccc5)ncnc43)CC2)c(C)c1	3.7µM*	1%	2%	-8%	-1	-38%	1%	?	0.65µM*
Cn1c(=O)n(C)c2cc(N3CCOCC3)c(NC(=O)c3c(F)cccc3F)cc21	-14%	0%	.	1%	.	.	.	.	.
O=C1Cc2c([nH]c3ccc([N+](=O)[O-])cc23)-c2ccccc2N1	2.3µM*	-1%	.	?	1	-90%	-21%	?	2.3µM*
Cc1ccc(-c2cc[n+](Cc3ccccc3)cc2)cc1	7.3µM*	-1%	-6%	-8%	-1	-62%	1%	-2%	9.2µM*
COc1cc(C=NO)nc(-c2ccccn2)c1	1.2µM*	0%	.	-23%	0	-90%	-12%	-6%	2.6µM*
Cc1ccc(C)c(NC(=S)NNC(=O)c2csc3c2CCCC3)c1	.	0%	-8%	0%	-4	-23%	.	.	.
COc1ccc(NC(=O)COc2ccc(N(C)S(=O)(=O)c3ccc(Cl)cc3)cc2)cc1OC	9.2µM*	2%	-6%	-9%	-1	-45%	3%	-11%	6.5µM*
O=c1c2cccc3c2c(nn1CN1CCOCC1)-c1ccccc1-3	3.7µM*	14%	3%	-13%	30	14%	3%	-9%	8.2µM*
CC(C)CNC(=O)c1cccc2c(-c3ccc(F)c(F)c3)coc12	.	0%[9.22 µM]	.	.	0	4%	.	.	.
O=NN(CCc1ccncc1)c1ccc(OCc2ccccc2)cc1	6.5µM*	4%	?	-19%	0	-35%	-28%	-3%	5.8µM*
CCCCCCCCCCCCCCCC[n+]1ccc(/C=C/c2c[nH]c3ccccc23)cc1	.	.	.	.	.	.	?	?	7.3µM*
O=C1CC(N2CCN(C3CC(=O)N(CCc4ccccc4)C3=O)CC2)C(=O)N1CCc1ccccc1 (centres undefined)	-1%	0%	-2%	13%	-1	-5%	.	.	.
CCN(CC)C1=CC(=[N+]2CCCC2)CC(C)(C)C1	8.2µM*	-1%	1%	-7%	-1	-77%	1%	-4%	6.5µM*
NC(=O)c1ccc(NC(=O)C#Cc2ccccc2)cc1	4.6µM*	?	-96%	-18%	-3	-54%	?	?	5.8µM*
Cc1cc(C)c2nc(NNC(=O)c3ccc(S(=O)(=O)N4CCCC(C)C4)cc3)sc2c1 (centres undefined)	4.1µM*	-1%	?	?	-4	-78%	-1%	-19%	6.5µM*
CCOCCCN(Cc1ccco1)C(=O)c1cc2c(s1)-c1c(C)cccc1OC2	?	5%	.	9%	.	.	.	.	.
CCN1/C(=C2/SC(=S)N(NC(C)=O)C2=O)Sc2ccc(OC)cc21	-24%	-1%	6%	?	1	-10%	.	.	.
COc1ccc(NS(=O)(=O)c2cccc(NC(=O)c3ccccn3)c2)cc1	?	2%	0%	?	0	-22%	.	.	.
SMILES	Nrf2 inh	Nrf2 activator	p53 reactivator	A549 tox-1	IL-2 act	BRCA1 expr act	FLuc enzyme inh	A549 tox-2	Nrf2 ARE inh
Cc1c(C(=O)Nc2ccc(Nc3ccccc3)cc2)cccc1[N+](=O)[O-]	?	0%	.	-15%	0	-27%	.	.	.
Cn1cc(C(=O)NCc2ccccc2)c(=O)c2cc(S(=O)(=O)N3CCCCCC3)ccc21	.	4%	.	16%	.	.	.	.	.
CN(C)CCNc1ccc2nnn3c4ccc(O)cc4c(=O)c1c23	-7%	2%	.	-5%	-1	-75%	.	.	.
CCOC(=O)Cc1c(C(=O)OCC)nnc2c(-c3ccccc3)c(C)nn12	1%	-1%	.	0%	.	-3%	.	.	.
C=CCNC(=S)Nc1ccc(Cl)cc1F	-26%	6%	12%	-2%	0	44%	.	.	.
COCCNC(=O)C1CCN(C(=O)c2cc3sccc3n2Cc2ccc(Cl)cc2)CC1	8.2µM*	0%	.	?	.	.	3%	-24%	5.8µM*
O=c1c2c3c(sc2ncn1/N=C/c1ccco1)CCCC3	-10%	7%	20%	8%	-1	18%	.	.	.
N=c1ccn(Cc2cccc(F)c2)cc1	2.1µM*	0%	0%	?	-1	-24%	5%	-10%	5.8µM*
O=C(NCCc1ccccc1)c1cccc(NC(=O)C2CCC2)c1	?	4%	.	0%	0	?	.	.	.

Screens as filed in PubChem.
